The text below walks through data of PubChem BioAssay (EPA / NIEHS).

Molecules are shown by their SMILES. Values joined by “and” are separate entries in the source; they are usually repeats but may differ in a detail not shown here. Equal values may be shown once. Active and inactive are the calls of the source. The calls were made as follows: active = hit-call score of the fitted dose curve at least 0.9, where 1 is the maximum; inactive = score below 0.9.

The nature of the assay: BSK_MyoF_SRB: Viability Assessment in the BioMAP Diversity Plus: MyoF Assay (AID 2284267). Particulars: primary human lung fibroblasts. On the procedure:
BSK_MyoF is a cell-based, multiplexed-readout assay that uses lung fibroblasts, […], with measurements taken at 24 hours after chemical dosing in a microplate: 96-well plate.BSK_MyoF_SRB is an assay component measured in the BSK_MyoF assay. It measures 0.1% sulforhodamine related to cell death using Sulforhodamine staining technology.Data from the assay component BSK_MyoF_SRB was analyzed at the endpoint, BSK_MyoF_SRB, in the positive analysis fitting direction relative to DMSO as the negative control and baseline of activity. Using a type of viability reporter, gain or loss-of-signal activity can be used to understand protein changes. To generalize the intended target to other relatable targets, this assay endpoint is annotated to the 'cell morphology' intended target family, where the subfamily is 'cell conformation'.
The levels of cell surface (or secreted, indicated by the prefix "s") biomarker endpoints were measured by ELISA. Overt cytotoxicity to cells in confluent adherent cultures (all systems other than the BT system) was assessed by measuring total protein levels using sulforhodamine B (SRB) staining in parallel cultures at the time of biomarker measurements, indicated as SRB endpoints. For proliferation assays for adherent cell types, individual cell types are cultured at sub-confluence and relative cell numbers quantified by SRB staining at time points optimized for each system (48 h: 3C and CASM3C systems; 72 h: BT and HDF3CGF systems; 96 h: SAg system). SRB was performed by staining cells with 0.1% SRB after fixation with 10% TCA and reading wells at 560 nm.Viability and proliferation of PBMC (T cells) was quantified by Alamar Blue reduction for the SAg and BT systems. For PBMC viability (referred to as PBMC Cytotoxicity within the assay endpoint names), cells were plated (75,000/well in a 96-well plate) and then chemical samples added for 1 h before addition of activators, SEB and TSST-1 (20 ng/mL final concentration each). Cells were incubated for 90 h. Then, Alamar Blue (20 uL/well) (Invitrogen, Cat DAL1100) was added for 6 h, and the plates were read with a fluorescence microplate reader at 546/580 nm (excitation/emission). For PBMC proliferation, cells were plated and activated as above but incubated for only 16 h prior to addition of Alamar Blue. Plates were read after 6 h.
For `CCCCC(CC)C(=O)OCCOCCOCCOCCOC(=O)C(CC)CCCC` (configuration not stated), the outcome was inactive. Still for that read-out and setting: the result for `CC1=NN(c2ccccc2)C(=O)C1` reads “inactive”; that for `COc1cc(OC)nc(NC(=O)NS(=O)(=O)Nc2ccccc2C(=O)N(C)C)n1`, “inactive”.

As to `Cc1cccc2c1ccc1ccccc12`, the outcome was inactive. Take `COCN(COC)c1nc(N(COC)COC)nc(N(COC)COC)n1`: the result was inactive.

On to `O=C(NCc1ncc(C(F)(F)F)cc1Cl)c1c(Cl)cccc1Cl`, for which the outcome was inactive. As to `O=S(=O)(O)C(F)(F)C(F)(F)C(F)(F)C(F)(F)C(F)(F)C(F)(F)C(F)(F)C(F)(F)C(F)(F)C(F)(F)F`, the outcome was inactive. As a reminder, the AC50 is the concentration giving half of the maximal activity seen. For the compound `NC(=NCCCCCCN=C(N)/N=C(\N)Nc1ccc(Cl)cc1)/N=C(\N)Nc1ccc(Cl)cc1`, the AC50 was 4.76 µM (active). Regarding `O=C(O)C(F)(F)OC(F)(F)C(F)(F)OC(F)(F)C(F)(F)OC(F)(F)C(F)(F)C(F)(F)C(F)(F)F`, the concentration at half-maximal activity (AC50) is 13 µM (active) and 9.16 µM (active). Consider `O=C1c2ccc(O)c(O)c2C(=O)c2c(O)ccc(O)c21`, for which the result was inactive. As for `O=P(O)(O)CCC(F)(F)C(F)(F)C(F)(F)C(F)(F)C(F)(F)C(F)(F)C(F)(F)C(F)(F)F`, the outcome was inactive.

As for `CCOC(=O)CN[C@@H](C(=O)N1CC[C@H]1C(=O)NCc1ccc(/C(N)=N/O)cc1)C1CCCCC1`, the outcome was inactive. On to `O=C(NO)c1ccccc1`, for which the outcome was inactive. Regarding `O=C(CC(=O)C(F)(F)C(F)(F)C(F)(F)F)c1cccs1`, the outcome was inactive.

`O=C(O)CCC(F)(F)C(F)(F)C(F)(F)C(F)(F)C(F)(F)C(F)(F)F`: the result was inactive. With `CCCCCCCCCCCCCCCCCC[N+](C)(C)Cc1ccccc1`, the half-maximal activity concentration (AC50) was 2.65 µM (active). Consider `Cc1ccc(C(=O)c2ccccc2)cc1`, for which the outcome was inactive.

For the compound `COc1cccc(O)c1`, the outcome was inactive. On to `C=CC(=C)CC/C=C(\C)CCC=C(C)C`, for which the result was inactive. Turning to `CN(C)c1ccc(C(=C2C=CC(=[N+](C)C)C=C2)c2ccccc2)cc1`, the concentration at half-maximal activity (AC50) is 0.485 µM (active). For `Oc1cc2ccccc2cc1O`, the result was inactive.

In the case of `OCCN1CN(CCO)CN(CCO)C1`, the result was inactive. For `CN(Cc1cnc2nc(N)nc(N)c2n1)c1ccc(C(=O)N[C@@H](CCC(=O)O)C(=O)O)cc1`, the outcome was inactive. Same read-out and setting: the same measure for `COC1=CC(=O)C[C@@H](C)[C@]12Oc1c(Cl)c(OC)cc(OC)c1C2=O`: “inactive”. For `O=P(O)(O)CCC(F)(F)C(F)(F)C(F)(F)C(F)(F)C(F)(F)C(F)(F)F`, the outcome was inactive. Regarding `C[C@]12CC[C@@H]3c4ccc(O)cc4CC[C@H]3[C@@H]1C[C@@H](O)[C@@H]2O`, the result was inactive.

Take `C=CC(C)(CCC=C(C)C)OC(C)=O` (configuration not stated): the outcome was inactive.

`CC(C)(C)c1ccc(O)c(O)c1`: the concentration at half-maximal activity (AC50) is 33.5 µM (active). For the compound `OCC(F)(F)C(F)(F)C(F)(F)C(F)(F)C(F)(F)C(F)(F)C(F)(F)C(F)(F)C(F)(F)C(F)(F)C(F)(F)F`, the result was inactive. In the case of `CCCCCc1ccc(O)cc1`, the AC50 was 28.7 µM (active). For `O=C(O)CCC(F)(F)C(F)(F)C(F)(F)C(F)(F)C(F)(F)F`, the result was inactive.

Regarding `Cc1ccc(N=Nc2c(O)ccc3ccccc23)c(C)c1`, the outcome was inactive. As for `C=CC(=O)OCCC(F)(F)C(F)(F)C(F)(F)C(F)(F)C(F)(F)C(F)(F)C(F)(F)C(F)(F)F`, the outcome was inactive. For `CC[N+](CC)(CC)Cc1ccccc1`, the result was inactive. Same read-out and setting: the same measure for `CN(CCO)S(=O)(=O)C(F)(F)C(F)(F)C(F)(F)C(F)(F)C(F)(F)C(F)(F)C(F)(F)C(F)(F)F`: “inactive”. `C=COC(=O)C(C)(C)CCCCCC`: the half-maximal activity concentration (AC50) was 30.9 µM (active). With `O=C1OC2(c3ccccc31)c1cc(I)c(O)c(I)c1Oc1c2cc(I)c(O)c1I`, the result was inactive.
